Growth inhibition data for 17 compounds are collected here from PubChem BioAssay (NCI).

About 79,000 compounds went through this panel and 15% of them were active in at least one assay; those are over-represented in the sample as a whole. Activity calls are given as the source filed them. Cut-off read from the data, not from the text of the source: active = growth inhibition above about 70%; inactive = the rest.

A short description of the experiment: NCI Yeast Anticancer Drug Screen. Data for the rad50 strain (AID 155).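 Note: 0% = growth of vehicle-only cultures of the same strain.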 As to conditions: S. cerevisiae rad50 strain growth inhibition; at 33.0 µM; active compounds read high. The gist of the method:
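Inhibition values express reduced yeast growth in compound-treated cultures relative to vehicle-treated controls.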
As for `CNC(=O)OCc1c(COC(=O)NC)c(C)n(-c2ccc(Cl)c(Cl)c2)c1C`, the growth inhibition is 97% (active).

Regarding `COc1ccc2nc(N/N=C/c3sccc3C)cc(C)c2c1`, the growth inhibition was 94% (active).

As to `O=C(O)/C=C\C(=O)NNc1ccc(Br)cc1`, the growth inhibition was 98% (active).

As to `S=c1[nH]nc(Cc2ccccc2)c(=S)[nH]1`, the growth inhibition is 89% (active).

Turning to `COc1ccc2nc3cccc([N+](=O)[O-])c3c(NCCCO)c2c1`, the growth inhibition is 97% (active).

For the compound `CCN(CC)CCSc1c2ccccc2nc2cc(NCC(=O)Nc3ccccc3-c3ccccc3NC(=O)CNc3ccc4c(SCCN(CC)CC)c5ccccc5nc4c3)ccc12`, the growth inhibition was 75% (active).

With `Cc1ccc(N(C=O)c2c([N+](=O)[O-])cc([N+](=O)[O-])c3c2=[N+]([O-])CN=3)cc1`, the growth inhibition was 92% (active).

Consider `COc1ccc(C(=O)OCCc2ccccc2)cc1`, for which the growth inhibition is 13% (inactive).

Regarding `COc1ccc(C(=O)NCCN(C)C)c2nc3ccccc3cc12`, the growth inhibition is 95% (active).

`NCC(O)CSCc1ccc(Cl)cc1` (configuration not stated): the growth inhibition is 7% (inactive).

On to `CN(C)/N=N/c1nc[nH]c1C(N)=O`, for which the growth inhibition is 20% (inactive).

Turning to `O=c1[nH]c(=O)n(CCCO)cc1F`, the growth inhibition was -12% (inactive).

On to `COc1ccc(/C(=N/O)c2ccccc2C2=Nc3ccccc3C(NCc3ccccc3)O2)cc1C` (configuration not stated), for which the growth inhibition is 59% (inactive).

For the compound `CCCC(=O)OC(OC(=O)CCC)c1ccc([N+](=O)[O-])o1`, the growth inhibition was 47% (inactive).

Regarding `O=C(/C(=C/c1ccccc1)CBr)c1ccccc1`, the growth inhibition is 96% (active).

On to `O=C(Cc1ccccc1F)NC1=C(Cl)C(=O)c2ccccc2C1=O`, for which the growth inhibition is 22% (inactive).

Take `Cc1cccc(N2CCN(C(=O)/C(=C/c3ccccc3)NC(=O)c3ccccc3)CC2)c1`: the growth inhibition is 59% (inactive).
